From the supplement of paper PMC10849652
The full data set covers some 7,900 targets. This sample favours those with a hit. About 0.6% of all pairs of compound and target were hits.

Assays:
Experiment in all cases: log2 fold change, soluble protein after heating vs DMSO (PISA); higher = thermal stabilisation; K562 cells, 10 uM, 30 min; active = over 0.2 and 3.5 SD of the protein, either way, in both replicates (recomputed)
[1] = compound: CS(=O)(=O)c1ccc(-c2cnc(N)c(C(=O)Nc3ccccc3)n2)cc1
Outline: (§1)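 For each measurement, 10 μM compound was applied for 30 min to K562 cells at 2×10^6 cells/mL. Aliquots were heated for 3 min across 48°C-58°C, pooled, and extracted in PBS with 0.5% NP-40 at 4°C; the supernatant after 21,000xg for 90 min was soluble protein. This was quantified by TMTpro 16plex LC-MS/MS with channel sums equalised, and thermal stability was reported relative to control samples from duplicates, on a log2 fold-change scale.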

[2] = compound: C[C@@H]1COCCN1C2=NC(=NC(=C2)C3(CC3)S(=O)(=O)C)C4=C5C=CNC5=CC=C4
Outline: as §1

[3] = compound: C[C@H](C1=CC=C(C=C1)C(=O)NC2=C3C=CNC3=NC=C2)N
Outline: as §1

duvelisib = compound: C[C@H](Nc1ncnc2nc[nH]c12)c1cc2cccc(Cl)c2c(=O)n1-c1ccccc1 [duvelisib]
Outline: as §1

gandotinib = compound: Cc1cc(Nc2cc(CN3CCOCC3)c3nc(C)c(Cc4ccc(Cl)cc4F)n3n2)n[nH]1 [gandotinib]
Outline: as §1

tozasertib = compound: Cc1cc(Nc2cc(N3CCN(C)CC3)nc(Sc3ccc(NC(=O)C4CC4)cc3)n2)n[nH]1 [tozasertib]
Outline: as §1

[4] = compound: Cc1cc(SCc2sc(-c3ccc(C(F)(F)F)cc3)nc2C)ccc1OCC(=O)O
Outline: as §1

ispinesib = compound: Cc1ccc(C(=O)N(CCCN)[C@@H](c2nc3cc(Cl)ccc3c(=O)n2Cc2ccccc2)C(C)C)cc1 [ispinesib]
Outline: as §1

bafetinib = compound: Cc1ccc(NC(=O)c2ccc(CN3CC[C@H](N(C)C)C3)c(C(F)(F)F)c2)cc1Nc1nccc(-c2cncnc2)n1 [bafetinib]
Outline: as §1

[5] = compound: Cc1cccc(CC(=O)N2CCc3c2ccc(-c2cn(C)c4ncnc(N)c24)c3F)n1
Outline: as §1

dasatinib = compound: Cc1nc(Nc2ncc(C(=O)Nc3c(C)cccc3Cl)s2)cc(N2CCN(CCO)CC2)n1 [dasatinib]
Outline: as §1

[6] = compound: Cn1cc(-c2ccc3c(c2)CCN3C(=O)Cc2cccc(C(F)(F)F)c2)c2c(N)ncnc21
Outline: as §1

[7] = compound: Cn1cc(-c2ccc3nnc(C(F)(F)c4ccc5ncccc5c4)n3n2)cn1
Outline: as §1

tipifarnib = compound: Cn1cncc1[C@@](N)(c1ccc(Cl)cc1)c1ccc2c(c1)c(-c1cccc(Cl)c1)cc(=O)n2C [tipifarnib]
Outline: as §1

mubritinib = compound: FC(F)(F)c1ccc(/C=C/c2nc(COc3ccc(CCCCn4ccnn4)cc3)co2)cc1 [mubritinib]
Outline: as §1

crizotinib = compound: C[C@@H](Oc1cc(-c2cnn(C3CCNCC3)c2)cnc1N)c1c(Cl)ccc(F)c1Cl [crizotinib]
Outline: as §1

doramapimod = compound: Cc1ccc(-n2nc(C(C)(C)C)cc2NC(=O)Nc2ccc(OCCN3CCOCC3)c3ccccc23)cc1 [doramapimod]
Outline: as §1

nilotinib = compound: Cc1cn(-c2cc(NC(=O)c3ccc(C)c(Nc4nccc(-c5cccnc5)n4)c3)cc(C(F)(F)F)c2)cn1 [nilotinib]
Outline: as §1

[8] = compound: Cc1nc(Nc2n[nH]c3c2CN(C(=O)N[C@H](CN(C)C)c2ccccc2)C3(C)C)c2sccc2n1
Outline: as §1

[9] = compound: Cc1ncc(-c2ccnc(Nc3ccc(S(C)(=O)=O)cc3)n2)n1C(C)C
Outline: as §1

Measured: log2 fold change

IP6K1 (UniProt Q92551)
inactive: [1] 0.129 | [2] -0.072 | [3] 0.295 | duvelisib 0.065 | gandotinib -0.145 | tozasertib -0.027 | [4] 0.23 | ispinesib -0.437 | bafetinib 0.02 | [5] 0.033 | dasatinib -0.361 | [6] 0.024 | [7] 0.116 | tipifarnib -0.038 | mubritinib 0.137

MED22 (UniProt Q15528)
Chain of UniProt Q15528 (Q15528 whole entry, looked up): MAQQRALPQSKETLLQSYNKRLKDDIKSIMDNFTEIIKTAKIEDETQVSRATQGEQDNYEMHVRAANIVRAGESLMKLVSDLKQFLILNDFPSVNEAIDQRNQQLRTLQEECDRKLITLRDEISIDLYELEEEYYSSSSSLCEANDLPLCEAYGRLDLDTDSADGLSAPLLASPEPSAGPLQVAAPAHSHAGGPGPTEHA
inactive: [1] 0.013 | crizotinib -0.082 | [2] 0.027 | [3] 0.027 | duvelisib 0.158 | tozasertib -0.036 | [4] 0.049 | doramapimod 0.027 | ispinesib -0.098 | bafetinib -0.137 | nilotinib 0.019 | [8] -0.048 | dasatinib -0.009 | [9] -0.011 | [6] 0.102 | [7] 0.059 | mubritinib -0.043

LUM (UniProt P51884)
Chain of UniProt P51884 (P51884 whole entry, looked up): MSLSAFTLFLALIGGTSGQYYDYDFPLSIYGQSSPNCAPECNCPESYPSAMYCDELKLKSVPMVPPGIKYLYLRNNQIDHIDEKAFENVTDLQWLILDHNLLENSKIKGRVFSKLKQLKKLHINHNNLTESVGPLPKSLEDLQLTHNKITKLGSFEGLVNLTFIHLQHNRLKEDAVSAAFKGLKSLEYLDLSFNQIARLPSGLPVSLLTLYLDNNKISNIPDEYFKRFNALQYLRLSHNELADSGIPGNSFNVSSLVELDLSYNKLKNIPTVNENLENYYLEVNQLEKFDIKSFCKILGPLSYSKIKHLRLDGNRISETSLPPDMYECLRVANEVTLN
inactive: [1] -0.011 | crizotinib 0.352 | [2] -0.146 | [3] 0.217 | duvelisib 0.021 | tozasertib -0.182 | [4] -0.135 | doramapimod 0.168 | ispinesib -0.007 | nilotinib 0.449 | [8] 0.036 | dasatinib 0.002 | [9] 0.257 | [6] 0.177 | [7] -0.075 | tipifarnib 0.055

IMMP1L (UniProt Q96LU5)
Chain of UniProt Q96LU5 (Q96LU5 whole entry, looked up): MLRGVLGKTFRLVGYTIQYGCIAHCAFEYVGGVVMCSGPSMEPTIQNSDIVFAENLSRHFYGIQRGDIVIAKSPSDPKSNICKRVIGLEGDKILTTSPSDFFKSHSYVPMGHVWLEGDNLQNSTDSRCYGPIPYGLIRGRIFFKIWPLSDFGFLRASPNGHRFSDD
inactive: [1] 0.024 | crizotinib 0.121 | [2] 0.045 | [3] -0.05 | duvelisib 0.088 | tozasertib -0.058 | [4] 0.012 | doramapimod 0.015 | ispinesib -0.063 | bafetinib -0.024 | nilotinib -0.044 | [8] 0.059 | dasatinib 0.098 | [9] 0.03 | [6] 0.068 | [7] 0.071 | tipifarnib 0.02 | mubritinib 0.048

ITPRID2 (UniProt P28290)
inactive: crizotinib -0.201 | [2] 0.229 | doramapimod -0.056 | ispinesib -0.035 | [7] -0.032 | tipifarnib -0.056

MAPRE3 isoform 2 (UniProt Q9UPY8)
Chain of UniProt Q9UPY8 (Q9UPY8 whole entry, looked up): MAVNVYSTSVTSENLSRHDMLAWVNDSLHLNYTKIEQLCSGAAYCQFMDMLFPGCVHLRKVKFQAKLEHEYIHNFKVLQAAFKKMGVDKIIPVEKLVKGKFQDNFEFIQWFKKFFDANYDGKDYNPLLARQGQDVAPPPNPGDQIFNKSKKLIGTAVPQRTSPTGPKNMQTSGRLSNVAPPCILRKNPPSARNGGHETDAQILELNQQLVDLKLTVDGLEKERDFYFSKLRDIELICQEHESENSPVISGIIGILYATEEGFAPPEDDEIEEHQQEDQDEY
inactive: crizotinib 0.22 | [3] 0.06 | tozasertib -0.264 | doramapimod 0.007 | nilotinib -0.539 | [8] -0.355 | [9] -0.118 | [6] -0.028 | tipifarnib 0.201

MCOLN3 (UniProt Q8TDD5)
inactive: gandotinib 0.022 | tozasertib -0.112 | ispinesib -0.255 | bafetinib -0.03 | [5] -0.183 | nilotinib -0.289 | [8] -0.113 | [9] 0.041 | [7] 0.079 | tipifarnib 0.072 | mubritinib 0.05

LRRCC1 (UniProt Q9C099)
inactive: duvelisib 0.09 | tozasertib 0.006 | [4] 0.013 | ispinesib -0.301 | dasatinib 0.017 | [7] 0.063

IGFBP6 (UniProt P24592)
Chain of UniProt P24592 (P24592 whole entry, looked up): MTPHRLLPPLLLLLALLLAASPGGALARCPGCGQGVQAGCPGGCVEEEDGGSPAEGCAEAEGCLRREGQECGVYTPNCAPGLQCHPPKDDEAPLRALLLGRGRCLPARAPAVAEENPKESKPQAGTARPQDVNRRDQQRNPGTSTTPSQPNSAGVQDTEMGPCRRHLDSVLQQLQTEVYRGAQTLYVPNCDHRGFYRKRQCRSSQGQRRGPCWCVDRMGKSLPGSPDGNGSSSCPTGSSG
inactive: [3] -0.035 | duvelisib 0.063 | [4] 0.14 | dasatinib -0.038 | [6] 0.152 | [7] 0.006
active: ispinesib -0.712

LRRFIP1 isoform 4 (UniProt Q32MZ4)
Chain of UniProt Q32MZ4 (Q32MZ4 whole entry, looked up): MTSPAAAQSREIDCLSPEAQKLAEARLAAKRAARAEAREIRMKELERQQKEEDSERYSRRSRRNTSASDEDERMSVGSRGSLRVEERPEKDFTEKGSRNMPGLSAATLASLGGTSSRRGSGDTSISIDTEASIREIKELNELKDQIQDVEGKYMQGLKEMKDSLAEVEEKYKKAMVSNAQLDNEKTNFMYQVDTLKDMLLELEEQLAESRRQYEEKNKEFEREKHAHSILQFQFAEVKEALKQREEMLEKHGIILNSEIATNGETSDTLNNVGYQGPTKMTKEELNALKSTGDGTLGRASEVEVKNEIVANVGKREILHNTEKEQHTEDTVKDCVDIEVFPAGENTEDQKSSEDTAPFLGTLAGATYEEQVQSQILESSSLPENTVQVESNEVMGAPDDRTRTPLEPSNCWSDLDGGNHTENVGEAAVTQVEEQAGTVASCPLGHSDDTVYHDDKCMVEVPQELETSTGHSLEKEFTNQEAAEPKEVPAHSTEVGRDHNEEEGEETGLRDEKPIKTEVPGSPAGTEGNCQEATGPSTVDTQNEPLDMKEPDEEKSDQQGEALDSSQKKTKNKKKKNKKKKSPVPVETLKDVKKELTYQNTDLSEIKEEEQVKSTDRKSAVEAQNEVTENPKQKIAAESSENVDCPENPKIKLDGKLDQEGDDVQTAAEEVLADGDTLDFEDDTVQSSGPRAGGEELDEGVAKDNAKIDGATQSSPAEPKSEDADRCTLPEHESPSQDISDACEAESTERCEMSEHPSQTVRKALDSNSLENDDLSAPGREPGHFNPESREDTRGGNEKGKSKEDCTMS
inactive: crizotinib 0.012 | [2] 0.175 | [3] 0.59 | duvelisib 0.025 | gandotinib 0.548 | [4] -0.025 | doramapimod -0.016 | [5] -0.046 | dasatinib -0.095 | [6] -0.226

LAPTM4B (UniProt Q86VI4)
inactive: [1] 0.012 | gandotinib 0 | bafetinib 0.024 | [5] -0.137 | mubritinib 0.017

IPP (UniProt Q9Y573)
inactive: bafetinib -0.225

KIF1B isoform 3 (UniProt O60333)
inactive: mubritinib 0.168

KIF13A isoform 4 (UniProt Q9H1H9)
inactive: [1] -0.363 | [3] -0.019 | [6] 0.069

LMNA isoform 2 (UniProt P02545)
inactive: tozasertib 0.357

MBLAC1 (UniProt A4D2B0)
inactive: crizotinib 0.038 | [3] -0.007 | duvelisib 0.019 | gandotinib -0.056 | [4] -0.017 | doramapimod 0.169 | ispinesib -0.142 | bafetinib -0.017 | [5] 0.065 | dasatinib -0.129 | [6] 0.086 | [7] -0.125 | tipifarnib 0.094 | mubritinib -0.045

LOX (UniProt P28300)
Chain of UniProt P28300 (P28300 whole entry, looked up): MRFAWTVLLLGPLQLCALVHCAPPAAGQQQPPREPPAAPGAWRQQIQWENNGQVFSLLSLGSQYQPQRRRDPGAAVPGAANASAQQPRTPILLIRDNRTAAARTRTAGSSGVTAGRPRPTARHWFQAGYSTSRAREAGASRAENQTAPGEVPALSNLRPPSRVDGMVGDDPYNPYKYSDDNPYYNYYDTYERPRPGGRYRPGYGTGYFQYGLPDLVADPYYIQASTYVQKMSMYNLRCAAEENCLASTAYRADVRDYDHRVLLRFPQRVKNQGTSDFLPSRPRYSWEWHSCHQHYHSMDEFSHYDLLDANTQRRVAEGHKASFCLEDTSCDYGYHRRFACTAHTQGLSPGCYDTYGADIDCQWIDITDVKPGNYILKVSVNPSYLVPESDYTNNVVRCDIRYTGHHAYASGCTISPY
inactive: nilotinib -0.183 | [8] 0.175 | [9] 0.12 | mubritinib -0.017
active: bafetinib -0.734

KIZ (UniProt Q2M2Z5)
Chain of UniProt Q2M2Z5 (Q2M2Z5 whole entry, looked up): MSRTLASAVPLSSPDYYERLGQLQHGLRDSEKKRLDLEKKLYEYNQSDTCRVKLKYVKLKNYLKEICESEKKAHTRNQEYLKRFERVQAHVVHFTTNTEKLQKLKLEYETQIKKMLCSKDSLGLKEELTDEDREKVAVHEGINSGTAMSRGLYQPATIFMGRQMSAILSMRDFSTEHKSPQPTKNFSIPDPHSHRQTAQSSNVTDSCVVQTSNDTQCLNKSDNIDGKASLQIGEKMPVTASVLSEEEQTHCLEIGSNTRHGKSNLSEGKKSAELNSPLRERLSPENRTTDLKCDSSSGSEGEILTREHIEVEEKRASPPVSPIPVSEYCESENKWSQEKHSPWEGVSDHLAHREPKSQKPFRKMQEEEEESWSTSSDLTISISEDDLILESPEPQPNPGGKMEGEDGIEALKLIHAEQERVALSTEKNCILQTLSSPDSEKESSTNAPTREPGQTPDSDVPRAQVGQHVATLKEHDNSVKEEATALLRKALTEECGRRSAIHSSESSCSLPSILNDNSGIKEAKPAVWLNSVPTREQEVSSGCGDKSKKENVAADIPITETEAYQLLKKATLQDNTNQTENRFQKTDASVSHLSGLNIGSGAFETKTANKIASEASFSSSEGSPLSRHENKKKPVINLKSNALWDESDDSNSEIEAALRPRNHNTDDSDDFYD
inactive: crizotinib -0.032 | [3] -0.115 | gandotinib 0.063 | doramapimod 0.071 | ispinesib -0.047 | [5] 0.268 | [6] -0.446 | [7] 0.196 | tipifarnib 0.217

MAP4K4 isoform 6 (UniProt O95819)
Chain of UniProt O95819 (O95819 whole entry, looked up): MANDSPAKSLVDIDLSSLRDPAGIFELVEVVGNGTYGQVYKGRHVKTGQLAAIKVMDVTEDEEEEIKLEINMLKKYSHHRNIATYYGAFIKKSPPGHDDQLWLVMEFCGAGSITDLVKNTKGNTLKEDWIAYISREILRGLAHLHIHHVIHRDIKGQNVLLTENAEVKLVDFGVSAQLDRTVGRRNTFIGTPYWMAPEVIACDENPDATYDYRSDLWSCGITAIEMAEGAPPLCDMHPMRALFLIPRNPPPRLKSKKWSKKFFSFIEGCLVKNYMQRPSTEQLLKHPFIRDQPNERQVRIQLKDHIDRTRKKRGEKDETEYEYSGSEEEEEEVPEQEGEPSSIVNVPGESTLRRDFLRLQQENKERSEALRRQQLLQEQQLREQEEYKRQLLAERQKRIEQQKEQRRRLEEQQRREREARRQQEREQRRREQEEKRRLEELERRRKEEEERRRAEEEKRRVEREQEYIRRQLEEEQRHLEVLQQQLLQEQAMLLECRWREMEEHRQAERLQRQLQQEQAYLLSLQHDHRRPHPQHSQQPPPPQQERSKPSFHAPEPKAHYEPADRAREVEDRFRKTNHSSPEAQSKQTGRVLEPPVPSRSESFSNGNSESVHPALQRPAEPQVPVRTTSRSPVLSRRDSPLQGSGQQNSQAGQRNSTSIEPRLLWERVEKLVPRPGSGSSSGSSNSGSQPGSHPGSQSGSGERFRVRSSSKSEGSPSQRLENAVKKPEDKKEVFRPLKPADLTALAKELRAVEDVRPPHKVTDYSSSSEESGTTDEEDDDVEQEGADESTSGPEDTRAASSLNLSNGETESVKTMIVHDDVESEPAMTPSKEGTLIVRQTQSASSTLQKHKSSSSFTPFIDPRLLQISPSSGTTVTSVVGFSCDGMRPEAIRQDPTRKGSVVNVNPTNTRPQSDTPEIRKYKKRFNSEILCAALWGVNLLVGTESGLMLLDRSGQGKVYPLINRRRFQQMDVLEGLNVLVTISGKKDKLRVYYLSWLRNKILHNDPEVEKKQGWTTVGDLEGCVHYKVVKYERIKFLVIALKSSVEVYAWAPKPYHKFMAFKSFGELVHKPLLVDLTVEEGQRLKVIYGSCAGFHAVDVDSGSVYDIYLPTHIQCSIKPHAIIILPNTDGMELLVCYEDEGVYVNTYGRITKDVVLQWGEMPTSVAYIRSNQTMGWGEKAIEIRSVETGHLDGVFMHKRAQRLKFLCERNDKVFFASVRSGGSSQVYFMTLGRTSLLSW
inactive: [1] -0.019 | [3] -0.305 | duvelisib -0.152 | tozasertib -0.132 | [4] -0.025 | nilotinib 0.047 | [8] -0.034 | dasatinib -0.001 | [9] 0.008 | [6] 0.1 | mubritinib 0.02

LEPROT (UniProt O15243)
Chain of UniProt O15243 (O15243 whole entry, looked up): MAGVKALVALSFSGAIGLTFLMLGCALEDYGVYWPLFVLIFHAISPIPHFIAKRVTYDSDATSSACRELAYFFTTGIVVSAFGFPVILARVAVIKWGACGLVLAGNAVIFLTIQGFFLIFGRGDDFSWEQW
inactive: [2] -0.149 | [3] 0.083 | duvelisib 0.045 | gandotinib 0.081 | tozasertib 0.003 | [4] -0.026 | [5] 0.03 | dasatinib 0.188 | [6] -0.193 | mubritinib 0.041

MAPK7 (UniProt Q13164)
inactive: [2] 0.03 | gandotinib 0.304 | doramapimod 0.057 | [5] 0.034
active: crizotinib 0.773

ING5 (UniProt Q8WYH8)
Chain of UniProt Q8WYH8 (Q8WYH8 whole entry, looked up): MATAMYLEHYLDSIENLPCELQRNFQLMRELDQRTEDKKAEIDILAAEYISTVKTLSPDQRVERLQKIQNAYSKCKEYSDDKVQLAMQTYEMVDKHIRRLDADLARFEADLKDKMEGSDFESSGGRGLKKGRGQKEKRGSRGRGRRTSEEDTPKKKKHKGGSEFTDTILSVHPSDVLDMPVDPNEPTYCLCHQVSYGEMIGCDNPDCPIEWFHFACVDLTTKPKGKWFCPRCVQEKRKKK
inactive: crizotinib -0.36 | [3] -0.018 | tozasertib -0.079 | doramapimod -0.019 | [6] 0.164 | tipifarnib 0.045 | mubritinib 0.206

MAP2K5 (UniProt Q13163)
inactive: crizotinib -0.012 | [3] 0.072 | duvelisib -0.049 | [4] -0.171 | doramapimod 0.053 | ispinesib 0.123 | dasatinib 0.063 | [6] 0.06 | [7] 0

IKZF1 isoform 2 (UniProt Q13422)
inactive: [1] 0.081 | [3] 0.059 | tozasertib 0.055 | ispinesib -0.034 | bafetinib -0.217 | nilotinib 0.101 | [8] -0.018 | [9] 0.043 | [6] -0.026 | [7] 0.015 | mubritinib -0.024
